# Test results published in PubChem BioAssay.
# “And” between values parts separate entries of the source, which are not always exact repeats. Equal entries are not always repeated.
# Assay: growth inhibition, single agents and combos, ICB984, cell-based, cisplatin or BGB combos, synergistic combos for chromothripsis tumors (AID 1671451);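 further: cells exposed for 96 hours before readout; 0% = vehicle DMSO and 100% = killing by high DMSO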
# Settings: ICB984 medulloblastoma cells, drug combinations, cisplatin combo, at 0.5 µM, stronger effect = higher value
row,Structure (SMILES),inhibition
1,O=c1[nH]cc(F)c(=O)[nH]1,7.66%
2,CCCCCCNC(=O)n1cc(F)c(=O)[nH]c1=O,-50% and -4.83%
3,Cn1cnc([N+](=O)[O-])c1Sc1ncnc2nc[nH]c12,-29.3% and -25.2%
4,CCn1cc(C(=O)O)c(=O)c2cc(F)c(N3CCN(C)CC3)cc21,-53.3% and -24%

# Same assay, conditions: ICB984 medulloblastoma cells, drug combinations, cisplatin combo, at 5 µM, stronger effect = higher value
row,Structure (SMILES),inhibition
1,O=c1[nH]cc(F)c(=O)[nH]1,-4.18%
2,CCCCCCNC(=O)n1cc(F)c(=O)[nH]c1=O,-43.5% and -25.3%
3,Cn1cnc([N+](=O)[O-])c1Sc1ncnc2nc[nH]c12,-23% and 1.4%
4,CCn1cc(C(=O)O)c(=O)c2cc(F)c(N3CCN(C)CC3)cc21,-34.1% and -14.2%

# Same assay, conditions: ICB984 medulloblastoma cells, drug combinations, measured here: 5 uM single agent, at 5 µM, stronger effect = higher value
row,Structure (SMILES),inhibition
1,O=c1[nH]cc(F)c(=O)[nH]1,-20.2%
2,CCCCCCNC(=O)n1cc(F)c(=O)[nH]c1=O,-14.5% and -8.95%
3,Cn1cnc([N+](=O)[O-])c1Sc1ncnc2nc[nH]c12,-20.7% and -15.2%
4,CCn1cc(C(=O)O)c(=O)c2cc(F)c(N3CCN(C)CC3)cc21,-3.29% and -1.89%
